This passage reports composite z-score and z-score results from PubChem BioAssay.

Assay [1] relates to Human papillomavirus type 1a protein E7 (residues 44-93). Description: small molecules binding HPV E7 44-93 – biochemical, small-molecule microarray, residues 44-93, 635 nm fluorescence, primary screen (AID 1108).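 Note: E7 fragment applied at 1 µg/mL in TBST for 1 h at 4 C; score combines spot fluorescence with its signal to noise ratio.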 As to conditions: fluorescence 635 nm, higher = more signal.
Assay [2] can be described thus: hepatitis C replication reporter changes, two-sided – Huh7 cells, luciferase reporter, HCV replication inhibitor project, primary screen (AID 1109).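 Note: huh7 hepatoma cells harbouring a luciferase neomycin HCV replicon reporter; luciferase luminescence as measure of HCV replicon replication; test concentration not given here.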 As to conditions: Huh7 HCV replicon luciferase reporter, 48 h; higher = more signal. In general terms: In a reporter assay the amount or activity of a reporter protein is the signal.
Assay [3] deals with Left-right determination factor 2 (Homo sapiens) (UniProt O00292). Briefly: small molecules binding LEFTY2 protein – biochemical, small-molecule microarray, 635 nm fluorescence scan, primary screen (AID 1110). As to conditions: higher = more signal.
Assay [4] addresses Calmodulin-1 (Homo sapiens) (UniProt P0DP23). Description: small molecules binding calmodulin-1 with EGTA – biochemical, small-molecule microarray, Cy5-labelled CALM1, profiling panel (AID 1111).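 Note: labelled calmodulin applied in Tris saline Tween buffer holding calcium plus EGTA and DTT.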 The settings on record: Cy5-CALM1 binding fluorescence, higher = more signal.
Assay [5] shares this target. Description: small molecules binding Ca-loaded calmodulin-1 – biochemical, small-molecule microarray, Cy5-labelled CALM1, plus calcium, artefact control for SMM control-protein annotation, profiling panel (AID 1112).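 Note: score merges spot fluorescence with signal to noise from triplicate slides.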 The settings on record: Cy5-CALM1 binding fluorescence, higher = more signal.
The nature of assay [6]: probe aWnt5a binding to arrayed compounds – biochemical, biotinylated probe, 635/667 nm fluorescence, primary screen (AID 1113).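 Note: score merges 667 nm fluorescence intensity with signal-to-noise per printed feature.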 As to conditions: small-molecule microarray, higher = more signal.
Assay [7] can be described thus: probe aShh binding to arrayed compounds – biochemical, biotinylated probe, 635/667 nm fluorescence, primary screen (AID 1114).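 Note: probe is biotin-labelled aShh protein from a stem cell growth factor screen; measures binding of labelled protein to compounds printed on the slide; score merges feature fluorescence at 667 nm with signal-to-noise.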 The settings on record: small-molecule microarray, higher = more signal.
The nature of assay [8]: probe aNog binding to arrayed compounds – biochemical, biotinylated probe, 635/667 nm fluorescence, primary screen (AID 1115).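 Note: probe is biotinylated aNog protein used at 0.15 µg/mL for 1 h at 4 C; z-score combines 667 nm fluorescence of each spot with its signal to noise.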 As to conditions: small-molecule microarray, higher = more signal.
Assay [9] concerns the target Torsin-1A-interacting protein 1 (Homo sapiens) (UniProt Q5JTV8). Description: compound microarray binding of lysate hLAP1 – cell lysate, small-molecule microarray, COS7 lysate, 635/667 nm fluorescence, primary screen (AID 1116). As to conditions: 635 nm fluorescence, higher = more signal.
The target of assay [10] is Alpha-bungarotoxin (Bungarus multicinctus) (UniProt P60615). Briefly: compounds binding labelled alpha-BTX control protein – biochemical, small-molecule microarray, Alexa647 label, 635/667 nm fluorescence, artefact control for SMM control protein annotation, profiling panel (AID 1117). The settings on record: alpha-BTX-A647 binding fluorescence, higher = more signal.
Sequence of Alpha-bungarotoxin (Bungarus multicinctus) (P60615 whole entry, looked up): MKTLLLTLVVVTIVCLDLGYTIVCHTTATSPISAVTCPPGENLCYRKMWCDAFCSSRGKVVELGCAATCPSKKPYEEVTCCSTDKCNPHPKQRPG

Sequence of Torsin-1A-interacting protein 1 (Homo sapiens) (Q5JTV8 whole entry, looked up): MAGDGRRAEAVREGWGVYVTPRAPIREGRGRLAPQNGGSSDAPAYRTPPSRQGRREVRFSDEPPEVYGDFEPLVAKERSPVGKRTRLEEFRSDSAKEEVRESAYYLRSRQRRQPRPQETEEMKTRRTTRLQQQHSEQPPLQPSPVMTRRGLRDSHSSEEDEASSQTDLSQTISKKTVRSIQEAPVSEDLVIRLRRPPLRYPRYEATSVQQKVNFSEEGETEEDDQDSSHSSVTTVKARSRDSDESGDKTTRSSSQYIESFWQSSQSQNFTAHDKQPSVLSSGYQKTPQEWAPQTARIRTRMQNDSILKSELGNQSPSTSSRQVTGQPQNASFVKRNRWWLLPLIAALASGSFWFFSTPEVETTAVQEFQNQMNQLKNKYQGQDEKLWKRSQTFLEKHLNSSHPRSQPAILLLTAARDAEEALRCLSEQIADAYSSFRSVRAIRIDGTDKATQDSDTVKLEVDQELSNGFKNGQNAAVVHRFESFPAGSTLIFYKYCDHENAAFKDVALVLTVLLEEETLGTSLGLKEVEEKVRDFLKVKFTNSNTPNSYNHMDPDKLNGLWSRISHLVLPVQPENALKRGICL
Sequence of Left-right determination factor 2 (Homo sapiens) (O00292 whole entry, looked up): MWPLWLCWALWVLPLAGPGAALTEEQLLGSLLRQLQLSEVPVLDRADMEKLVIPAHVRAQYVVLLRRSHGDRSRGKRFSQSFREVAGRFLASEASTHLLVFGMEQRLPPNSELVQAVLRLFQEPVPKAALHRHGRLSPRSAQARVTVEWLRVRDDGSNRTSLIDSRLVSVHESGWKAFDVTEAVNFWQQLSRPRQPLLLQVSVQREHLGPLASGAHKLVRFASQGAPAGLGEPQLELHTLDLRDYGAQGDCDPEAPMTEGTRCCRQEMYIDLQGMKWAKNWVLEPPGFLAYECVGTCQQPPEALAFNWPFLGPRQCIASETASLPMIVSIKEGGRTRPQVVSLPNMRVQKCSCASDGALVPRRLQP

Take `CC(C)N1C(=O)C[C@@](C(=O)NCCCN(C)C)(c2ccc([N+](=O)[O-])cc2)[C@H]1c1ccc(CO)cc1`: the composite z-score in assay [1] was -0.218; in [3], -0.438; in [4], -0.194; in assay [5] it was -0.774; in [6], -0.113; in assay [7] it was 0.0062. Moreover, the composite z-score in assay [8] was -0.141; in assay [9], 0.0945; in assay [10], 0.942. Moreover, the z-score in assay [2] was -0.581.
On to `COCCCNC(=O)[C@@]1(Sc2ccc(C)cc2)CC(=O)N(C2CCCCC2)[C@@H]1c1ccc(CO)cc1`, for which the composite z-score was 0.104 in assay [1]; -0.942 in assay [3]; -0.206 in assay [4]; 0.0573 in [5]; -0.0799 in assay [6]; -0.0643 in assay [7]. For the same compound, the results for the composite z-score in [8], in assay [9] and in assay [10] were 0.684, 0.447 and -0.255, respectively. In [2], this compound gave a z-score of -1.19.
In the case of `CC(C)N1CC=CC23O[C@@H]4C=CCOC(=O)[C@@H]4[C@H]2C(=O)N(CCCO)[C@@H]3C1=O` (stereo not given in full), the composite z-score was 1.49 in [1]; -0.932 in assay [3]; -0.373 in assay [4]; 0.731 in assay [5]; -0.18 in [6]; -0.123 in assay [7]. In addition, the composite z-score in [8] is -0.196; in assay [9] it was 1.47; in assay [10], -0.381. In [2], this compound returned a z-score of -0.223.
For `CC(c1ccccc1)C(O)C1C=CC2C(=O)N(c3ccccc3)C(=O)C2N1Nc1ccc([N+](=O)[O-])cc1` (stereo not given), the composite z-score was 1.46 in assay [1]; 0.365 in assay [3]; 0.93 in assay [4]; 0.328 in assay [5]; -0.001 in assay [6]; -0.0146 in [7]. In addition, the composite z-score is 0.457 in [8], 0.464 in assay [9] and 1.53 in assay [10]. This compound also registered a z-score in [2] of -0.0504.
For the compound `CCOC(=O)C[C@H]1[C@H](OC(=O)Cc2ccc3c(c2)OCO3)[C@@H](NC(=O)Cc2ccc(OC)cc2)c2cc(OCCCO)ccc2N1C(=O)c1ccc2ccccc2n1`, the composite z-score in assay [1] was 0.189; in assay [3], 0.155; in assay [4], -0.22; in [5], -0.0545; in assay [6] it was -0.0792; in [7], 0.23. The composite z-score in [8] was -0.134; in [9], 0.526; in assay [10], 0.424. In assay [2], this compound yielded a z-score of -0.763.
As for `C=CCNC(=O)[C@@H]1[C@H]2C(=O)O[C@H](c3ccccc3)[C@H](c3ccccc3)N2[C@H](c2ccc(O)cc2)[C@@]12C(=O)N(C(=O)OCCOC)c1ccc(C#CC3(O)CCCCCC3)cc12`, the composite z-score is -1.18 in [1]; -2.4 in assay [3]; -0.901 in assay [4]; -0.123 in assay [5]; -0.221 in assay [6]; -0.192 in assay [7]. In addition, the composite z-score in assay [8] is -0.343; in [9] it was -1.28; in assay [10], -1.42. In assay [2], the z-score is -0.0817.
In the case of `COc1ccc(-c2nc(-c3ccccc3)c3c(c2C)CO[Si]3(C(C)C)C(C)C)cn1`, the composite z-score in assay [1] was 0.107; in [3] it was 0.372; in assay [4] it was -0.461; in assay [5] it was -0.309; in assay [6], -0.0405; in assay [7], 0.0278. Besides, the composite z-score was -0.294 in assay [8], 0.104 in assay [9] and 0.397 in assay [10]. For the same compound, the z-score in [2] was -1.05.
On to `O=C(NCC(F)(F)F)[C@@H]1c2ccccc2C(=O)N(Cc2ccccc2C(F)(F)F)[C@H]1c1ccc(CO)cc1`, for which the composite z-score in [1] is -0.315; in assay [3], -1.02; in assay [4], 0.0216; in assay [5], 0.792; in [6], -0.276; in [7] it was 0.0044. Moreover, the composite z-score is -0.101 in assay [8], -0.121 in [9] and -0.695 in assay [10]. In addition, the z-score in assay [2] was -0.941.
Take `CN(C)C(=O)[C@@]1(CCS(=O)(=O)c2ccccc2)N=C(c2ccc(OCCCO)cc2)O[C@H]1c1ccccc1`: the composite z-score in [1] is 1.46; in [3], -0.757; in assay [4], 1.47; in [5] it was 0.759; in [6] it was 0.16; in [7] it was 0.207. For the same compound, the composite z-score in assay [8] is 0.812; in [9] it was 1.84; in assay [10], 1.9. Besides, the z-score in assay [2] was -1.76.
Consider `CO[C@H]1O[C@H](CO)[C@@H](OC(=O)Nc2ccccc2-c2ccccc2)[C@H](OC(=O)Nc2ccc3c(c2)OCO3)[C@H]1OC(=O)Nc1ccc2c(c1)OCO2`, for which the composite z-score in assay [1] was 1.29; in [3] it was 0.395; in [4] it was 0.58; in assay [5] it was -0.187; in assay [6] it was -0.0194; in assay [7], 0.398. For the same compound, the figures for the composite z-score in [8], in [9] and in assay [10] were 1.19, 1.76 and 1.25, respectively. Moreover, the z-score in [2] was 1.54.
Turning to `COC(=O)[C@@]1(Cc2ccccc2)[C@H]2c3cc(C(=O)N(C)C)n(CCc4ccc(O)c(OC)c4)c3C[C@H]2CN1C(=O)c1ccccc1`, the composite z-score was 0.351 in [1]; 0.38 in [3]; 0.89 in assay [4]; -0.136 in [5]; 0.583 in [6]; 1.49 in [7]. Moreover, the composite z-score in assay [8] was determined as 0.974; in assay [9], 0.279; in assay [10], 0.19. The compound also returned a z-score in [2] of -0.261.
Turning to `[N-]=[N+]=NCc1ccccc1[C@H]1OC(c2ccc(OCCCO)cc2)=N[C@@]1(CCS(=O)(=O)c1ccccc1)C(=O)NCC(O)CO` (stereo not given in full), the composite z-score in assay [1] was 1.46; in assay [3], -0.342; in assay [4] it was 1.42; in assay [5] it was 0.66; in assay [6], 0.143; in [7], 0.522. Besides, the values for the composite z-score in assay [8], in assay [9] and in assay [10] were 1.59, 1.96 and 1.66, respectively. In assay [2], the z-score is -0.157.
`CCOC(=O)C1=CC[C@@H](c2ccccc2C(F)(F)F)N(S(=O)(=O)c2ccc(C)cc2)[C@H]1c1ccc(C#N)cc1`: the composite z-score in assay [1] was 0.325; in [3], 0.327; in assay [4] it was 1.63; in assay [5] it was 0.697; in assay [6] it was -0.0152; in assay [7], -0.283. Further, the results for the composite z-score in assay [8], in [9] and in assay [10] were -0.301, 0.408 and 0.969, respectively. This compound gave a z-score in assay [2] of 0.65.
